# According to ChEMBL document CHEMBL4513216, “Probing the Open Global Health Chemical Diversity Library for Multistage-Active Starting Points for Next-Generation Antimalarials” (ACS Infect Dis, 2020):
# Screen size: about 65,000 compounds; about 2,100 (3.2%) showed an effect of 50% or more. The median lay at about -52%. Only a selection was taken, and strong results are over-represented in it overall.
# Tested on: Plasmodium falciparum
# Experiment: Screen against P. falciparum Asexual Blood Stage (ABS), at 5uM
# Type: functional, Dd2
# Details: tested at 5 uM
row,SMILES,INHIBITION
1,O=C(NCCN1CCCCC1)c1cccc(Cl)c1Cl,50.5%
2,COC(=O)c1cccnc1N1CCC(Oc2cccc(F)c2)CC1,-23.9%
3,CN(C)C[C@@H]1CCC[C@@H]2CN(c3nccc(C(F)(F)F)n3)C[C@@H]21,64.8%
4,NC(=O)c1cc(C2CCCN(CCc3ccc4c(c3)CCO4)C2)n[nH]1 (stereo not given),-88.6%
5,O=C(CCC(F)(F)F)N1CCCC(CO)(CC2CC2)C1 (stereo not given),-11.2%
6,COCc1nc(N(C)CCSc2ccccc2)c2cnn(C)c2n1,-14.2%
7,CCC1CN(C)c2ccccc2CN1C(=O)Nc1cccc(F)c1 (stereo not given),-107%
8,Cc1ccccc1C(=O)N1C[C@@H]2C(CN(C)CCc3ccccn3)[C@@H]2C1 (stereo not given in full),-14.6%
9,O=C(c1ccoc1)N1CCO[C@]2(CCC[C@@H]2COCc2cccnc2)C1,-54.6%
10,Cc1ccc(C(=O)Nc2ccccc2F)n1C,-184%
11,CC(C)NC(=O)C1(Cc2ccccc2-c2cccs2)CCNC1 (stereo not given),68.3%
12,CC1CN(c2ncccc2C(=O)Nc2cccc3c2CCCC3)CCN1 (stereo not given),10.3%
13,COc1ccccc1-n1nc(CC(C)C)nc1CSc1nnc(N)s1,-36.5%
14,COc1ccc(F)cc1-c1ccccc1CC1(C(=O)O)CCOCC1,-130%
15,CC(C)[C@@H]1CN(CCOc2ccc(Cl)cc2)C[C@H]1NS(C)(=O)=O,45.9%
16,CN(C)C(=O)CN1CCCC(c2cncc(-c3cccc(Cl)c3)n2)C1 (stereo not given),49.6%
17,O=C(CN1CCC(C(=O)c2cc(F)ccc2F)CC1)NC1CCCC1,-63.8%
18,O=C(c1ccc[nH]1)N1CCn2cc(Cn3cccn3)nc2C1,-68.4%
19,Cc1nc2cc(C3CCN(Cc4cccc(F)c4F)C3)nn2c(O)c1C.O=C(O)CC(O)(CC(=O)O)C(=O)O (stereo not given),59.6%
20,Cn1nc(C2CCCN(Cc3ccc(F)c(F)c3)C2)c2nccnc21 (stereo not given),23.4%
21,O=C1CC2(CCN(Cc3ccoc3)CC2)CN1Cc1cc(F)cc(F)c1,56.5%
22,OC(c1ccccn1)C1CCN(Cc2cc3n(n2)CCNC3)CC1 (stereo not given),-27.2%

row,SMILES,INHIBITION
1,Cc1oc(C)c(C(=O)NCc2ccccn2)c1C,-148%
2,CCc1nnc2n1CCN(Cc1ncc(-c3ccccc3)o1)C2,46.9%
3,c1ccc(-c2nc3c(c(NCCc4c[nH]cn4)n2)CCNC3)cc1,51.1%
4,CCOc1ccccc1CNC1CCCN(Cc2noc(C)n2)C1 (stereo not given),48.7%
5,Cc1ccsc1CN(Cc1ccccn1)CC(C)C,-56.9%
6,CCC(O)(CNCc1ccncc1)c1ccc(Br)cc1 (stereo not given),8.37%
7,CC(C)n1c(=O)c2sccc2n(CC(=O)Nc2ccccc2)c1=O,-27.6%
8,Cn1cnc(S(=O)(=O)N2CCCc3cc(F)cc(F)c32)c1Cl,-84.8%
9,O=C(NCc1ccccn1)[C@@]12CCO[C@@H]1CCN(Cc1ccccn1)C2,-75.4%
10,O=C(c1cccc(-n2cccn2)c1)N1CCCOC(Cn2cccn2)C1 (stereo not given),-33.9%
11,CCN(CC)C(CNCc1ccc(O)cc1)c1ccco1 (stereo not given),40.1%
12,Cc1nc(-n2cnnc2)ccc1-c1cccc2c1CCNC2,68.7%
13,CC(=O)NCc1nnc2n1CCN(Cc1cccs1)C2,-56.1%
14,Cc1noc(C)c1CN1CC[C@@H](OCC2CC2)[C@@H](Cc2ccccc2)C1,26.2%
15,Cc1cc(NC(=O)CN2CCCC2Cn2nc(C)nc2C)n(C)n1 (stereo not given),-142%
16,Cc1noc(C2CCCN2C(=O)C2CCC2)n1 (stereo not given),-24%
17,CC(C)Cc1noc(CN(C)c2cc(N(C)C)ncn2)n1,50.4%
18,COc1ccccc1OC1CN(C(=O)c2ccccc2C(C)=O)C1,-184%
19,CN1CC2(CNCCN(C(=O)Nc3ccccc3)C2)CC1=O (stereo not given),33.2%
20,O=C(NCc1ccco1)[C@H]1CC[C@@H]2[C@@H](CCN2Cc2nccs2)O1,-11.2%
21,CN(Cc1cccc(CCN)c1)Cc1cccc2ncccc12,60.4%
22,COc1ncccc1CNC(=O)c1c(C)oc(C)c1C,32.4%

row,SMILES,INHIBITION
1,O=C(Cc1ccsc1)N1CCCC(c2n[nH]c3ncccc23)C1 (stereo not given),-37.1%
2,Cc1nc2cc(CNC(=O)C3CC(=O)N(C4CCCC4)C3)ccc2n1C (stereo not given),-135%
3,Cc1cc2n(n1)CC(CNC1CCN(c3ccccn3)CC1)CN2 (stereo not given),-45.8%
4,Cn1cnc2c1C(COCc1ccccc1)N(Cc1ccncc1)CC2 (stereo not given),51.6%
5,c1ccc2oc(CN3CCCC3c3noc(C4CC4)n3)nc2c1 (stereo not given),54.4%
6,Cc1nc(CN2CCCN(CCOc3ccc(C#N)cc3)CC2)no1,-71.7%
7,NC(=O)c1ccn(COc2ccccc2Cl)n1,-63.1%
8,CNc1nc(C2CCN(C(=O)CC3CCCC3)C2)nc2c1CN(C)CC2 (stereo not given),-4.57%
9,COc1ccc(-n2cnnc2SCC(=O)NC(C)C)cn1,-44.5%
10,Cc1cccc(CN2CCCCC2c2n[nH]cc2-c2cc(C)no2)c1 (stereo not given),52%
11,COCC1CN(S(=O)(=O)C2CC2)Cc2ncn(CC3CC3)c21 (stereo not given),-17.1%
12,Cn1cc(Cl)cc1C(=O)N1CCCN(Cc2ccccc2)CC1,50.9%
13,c1ccc(C[C@H]2CN(Cc3nccs3)CC[C@H]2OCC2CC2)cc1,40.9%
14,c1ccc(Cc2noc(CN3CCc4cncnc4C3)n2)cc1,-48.8%
15,O=C(C1=CCCC1)N1CCO[C@H]2[C@@H](Oc3ccccn3)CC[C@@H]21,-51.5%
16,Cc1ccc2c(c1)CN(C(=O)c1ccncc1)C(CN(C)C)CO2 (stereo not given),13%
17,COc1ccccc1C(C)N(C)Cc1nc2c(cnn2C)c(=O)[nH]1 (stereo not given),-62.4%
18,CCC(=O)Nc1cccc(OCC(=O)N2C[C@H]3CC[C@H]2C3)c1,-137%
19,CC(=O)Nc1ccc(-c2cn(CCn3c(C)cc(C)nc3=O)nn2)cc1,-49.9%
20,CC(C)c1nn(C)c(Cl)c1CNCc1cccnc1N(C)C,-8.45%
21,COc1c(CNCc2cccnc2N2CCN(C)CC2)c(C)nn1C,-95.3%
22,CC(C)(C)CN1CCCC(c2nccnc2Nc2cnccn2)C1 (stereo not given),22.1%

row,SMILES,INHIBITION
1,NCC1CN(c2nc(-c3cccnc3)nc3c2CCNCC3)CCO1 (stereo not given),-84.9%
2,CNC(=O)CN1CCC(OCc2ccc(Cl)c(Cl)c2)CC1,-0.573%
3,Cn1cc(CNCC(c2ccc(Cl)cc2)n2cccn2)cn1 (stereo not given),18.1%
4,O=C(CC1CCCC1)N1C[C@@H]2CCN(c3cccnc3)C[C@@H]2C1,-58.1%
5,Cn1cc([C@@H]2CN(S(=O)(=O)c3ccccc3F)C[C@H]2N)c2ccncc21,63.4%
6,O=C(CCN1CCCC1c1cccc2c1OCCO2)N1CCOCC1 (stereo not given),-24.9%
7,CN(C)C(=O)COC[C@]12COC[C@H]1CN(C1CCCC1)C2,-77.5%
8,O=C(NCc1nncn1-c1ccccc1)C1CCCCC1,-107%
9,COc1ccc(C(NCc2ccc(C#N)cc2)C2CC2)cc1 (stereo not given),60.9%
10,COc1ccccc1N1CCC(NCc2c(C)noc2C)C1 (stereo not given),28.4%
11,COc1ccc(-c2cnc(N)nc2C2CCCNC2)cc1 (stereo not given),-91.8%
12,COC[C@@H]1CC[C@H]2[C@H](CCN2S(=O)(=O)c2ccc(C)cc2)O1,-3.1%
13,N#Cc1ccc(CNc2cnn(CCN3CCOCC3)c2)cc1,-16.7%
14,CCOc1ccnc(N2CCCN(c3nc(CC)ns3)CC2)n1,-63.7%
15,O=C(NCC1CCN(CCc2ccccc2)C1)c1cc(Cl)c[nH]1 (stereo not given),65.1%
16,CN(C)CCN1C[C@@H]2CN(c3ccccc3)C[C@@H]2C1=O,-41.2%
17,Cc1ccccc1-c1cncc(C2CCN(C)CC2)n1,-69.9%
18,CN1CCN(C(=O)[C@H]2CC[C@@H]3[C@@H](CCN3Cc3ccsc3)O2)CC1,-1.36%
19,OCCN1CCOC2(CCCN(c3cccc(F)c3)C2)C1 (stereo not given),-22.5%
20,CN(C)c1ncc(I)c(C2CCCCN2C)n1 (stereo not given),57.8%
21,Cc1cc(NCCNS(=O)(=O)c2cn(C)nc2C)c2ccccc2n1,3.35%
22,Cc1nc2ccccc2nc1CN1CCCCC1Cn1cccn1 (stereo not given),-78.3%

row,SMILES,INHIBITION
1,CN(C(=O)Nc1ccccn1)C1CCCN(c2ccccc2)C1=O (stereo not given),13.9%
2,COCCNC(=O)c1nnc2ccc(N3CCOCC3)cc2n1,-19.6%
3,CC(=O)N1CCCC1c1cccc(NCc2ccccc2F)n1 (stereo not given),-133%
4,OC1(Cn2ccc3ncccc32)CCN(Cc2cccs2)CC1,4.9%
5,CCC(=O)N(CCC(=O)O)Cc1ccc(F)c(F)c1,-62.6%
6,CN(Cc1ccco1)C(=O)C1CCCc2ccccc21 (stereo not given),-142%
7,c1cnn(CC2CCCN2c2ncnc3ccsc23)c1 (stereo not given),-122%
8,COc1ccc(-c2csc3c2c(N)nc(=O)n3CCCN(C)C)cc1,54.2%
9,Cn1cc(CCNCc2cc(Cl)c3c(c2)OCCO3)cn1,-26.6%
10,Cn1cc(NC(=O)N2CCC(c3ccccc3)CC2)ccc1=O,-187%
11,COc1cccc2c1OCC(Cc1cc(C(=O)N3CCCC3)ccn1)C2 (stereo not given),-9.28%
12,Cc1cc(C)c2cc(CNCc3ccccc3)c3nn(C)c(=O)n3c2c1,65.4%
13,CCc1ccccc1OCC(=O)Nc1ccnc(OCCN(C)C)c1,59.7%
14,c1ccc(-c2cnc(CN3CCn4c(nnc4C4CC4)C3)o2)cc1,-8.02%
15,Cc1csc(C(=O)N2CCC(O)(CN3CCc4ccccc4C3)C2)c1 (stereo not given),-1.9%
16,CN(Cc1ccccc1-n1cccn1)c1nc(N)nc2c1CCNCC2,-13.4%
17,CC(NCc1cccnc1)c1ccc(OCC(=O)NC2CC2)cc1 (stereo not given),-107%
18,CS(=O)(=O)NCCCN1CCCC1c1ccsc1 (stereo not given),-73.1%
19,Cc1ccc(CN2CC[C@H]3[C@H](CC(Cn4cccn4)N3C)C2)s1 (stereo not given in full),62.7%
20,COCCNc1ncc(-c2cccc(F)c2)c(-c2nccn2C)n1,-10.2%
21,COc1cc(C(C)=O)ccc1OCCNCc1ccco1,1.68%
22,CC(C)CC1CC(=O)Nc2c1cnn2Cc1ccco1 (stereo not given),-129%
